Experimental data reported in the supplement of paper PMC3334620.
Whole data set: some 33,000 sequences, median “E-score (-0.5 to 0.5)” near -0.053, cut for the highest 2% near 0.37. What follows is part of a selection rich in the highest values, with near analogues and random picks from the rest.

Each sequence was assayed against Hap1 (UniProt P0CE41) (assay: PBM E-score (8-mer binding enrichment) (E-score (-0.5 to 0.5)); higher = stronger / more preferred TF binding). Conditions: protein concentration: 200 nM; construct: GST-DNA-binding domain.
Procedure: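 Universal 'all 10-mer' protein binding microarrays (Agilent AMADID 015681) probed with GST-tagged S. cerevisiae TFs (full-length or DBD) made by in vitro transcription/translation (PURExpress), about 100-200 nM. Bound TF was detected with fluorescent anti-GST. Each ungapped 8-mer (which stands for itself and its reverse complement) is scored by the PBM enrichment score (E-score), a modified Wilcoxon-Mann-Whitney statistic from -0.5 to +0.5, computed with the Universal PBM Analysis Suite. Scale: above 0.35 generally sequence-specific binding.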

UniProt P0CE41, sequence (P0CE41 whole entry, the tested form may be a part): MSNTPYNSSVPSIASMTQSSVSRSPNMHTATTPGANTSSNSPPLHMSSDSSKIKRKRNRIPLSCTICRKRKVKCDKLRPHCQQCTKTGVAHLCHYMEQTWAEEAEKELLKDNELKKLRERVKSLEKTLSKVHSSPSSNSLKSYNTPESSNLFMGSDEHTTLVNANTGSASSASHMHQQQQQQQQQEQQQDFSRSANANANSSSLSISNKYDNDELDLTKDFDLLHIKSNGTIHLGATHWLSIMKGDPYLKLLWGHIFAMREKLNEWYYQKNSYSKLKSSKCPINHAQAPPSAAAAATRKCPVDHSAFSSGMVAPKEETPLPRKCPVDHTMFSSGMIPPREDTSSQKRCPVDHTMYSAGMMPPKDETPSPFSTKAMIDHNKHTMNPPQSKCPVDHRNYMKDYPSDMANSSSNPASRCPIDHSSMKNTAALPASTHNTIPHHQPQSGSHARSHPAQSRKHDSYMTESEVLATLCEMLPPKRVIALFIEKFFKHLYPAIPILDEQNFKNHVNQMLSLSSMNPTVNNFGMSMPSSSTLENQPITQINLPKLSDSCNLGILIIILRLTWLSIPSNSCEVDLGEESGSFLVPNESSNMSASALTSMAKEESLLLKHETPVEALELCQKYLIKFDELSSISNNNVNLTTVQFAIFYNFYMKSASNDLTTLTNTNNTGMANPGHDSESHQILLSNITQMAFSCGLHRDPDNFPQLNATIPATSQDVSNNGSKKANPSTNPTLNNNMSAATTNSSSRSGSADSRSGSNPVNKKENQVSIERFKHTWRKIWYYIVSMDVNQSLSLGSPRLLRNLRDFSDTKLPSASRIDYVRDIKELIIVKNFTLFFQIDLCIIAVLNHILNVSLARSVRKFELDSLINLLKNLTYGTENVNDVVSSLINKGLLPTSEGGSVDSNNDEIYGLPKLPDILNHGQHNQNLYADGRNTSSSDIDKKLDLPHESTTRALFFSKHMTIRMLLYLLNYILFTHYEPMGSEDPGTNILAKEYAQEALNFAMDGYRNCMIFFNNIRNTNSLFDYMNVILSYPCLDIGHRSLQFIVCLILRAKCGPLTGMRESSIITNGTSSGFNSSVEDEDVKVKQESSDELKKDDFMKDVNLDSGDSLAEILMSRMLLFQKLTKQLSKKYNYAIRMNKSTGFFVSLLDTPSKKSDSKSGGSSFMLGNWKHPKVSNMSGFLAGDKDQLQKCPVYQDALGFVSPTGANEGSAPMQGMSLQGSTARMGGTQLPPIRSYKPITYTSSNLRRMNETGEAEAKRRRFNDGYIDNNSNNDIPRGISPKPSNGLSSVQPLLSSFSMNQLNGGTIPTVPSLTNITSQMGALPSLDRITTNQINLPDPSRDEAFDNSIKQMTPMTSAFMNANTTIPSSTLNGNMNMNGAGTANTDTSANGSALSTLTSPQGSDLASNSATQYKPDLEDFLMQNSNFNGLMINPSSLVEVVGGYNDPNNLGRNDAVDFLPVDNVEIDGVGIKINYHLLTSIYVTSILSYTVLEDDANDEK

Sequence	PBM E-score
CATCCGAA	0.368
GAATCCGC	0.179
ACGGTAAG	0.067
GCCATACC	0.0518
GCGGAGCA	0.211
AGTACGGG	-0.028
CTCCGAAC	0.415
ATGCCCCG	0.282
AGTTGATG	-0.292
CGCCGAAG	0.359
ACCGGGCG	0.385
CTTCAAGA	-0.235
ACGGGAAC	0.101
CAATCCGA	0.241
GACGGGCC	0.142
ATTCCAAG	-0.177
CTTCGAGA	-0.234
AACCTGTG	-0.315
GGTCCGAA	0.434
AGCCGATA	0.427
ATTGCCGC	0.0752
GAACCATA	-0.0291
GCCGGTGA	0.274

Sequence	PBM E-score
TACCGGCA	0.353
AAACCCCC	0.0478
CGGAGGTC	0.261
ATCTGCGC	0.00257
CGGATGTC	0.35
CCGATTCC	0.405
CCGATAGC	0.372
ATTGGTGA	-0.281
AAGGGTCG	0.0795
GGGTCCCA	-0.0688
AGATATCG	0.315
AGCCCCTG	-0.269
CTCCTGGA	-0.254
AAACCCTA	-0.136
CTTCGAAA	-0.279
TAGCCTAA	-0.158
CGGAGATC	0.411
AATTCCAT	0.0073
ACACCGGA	0.395
AGCCGGAA	0.371
CTATCGGA	0.452
CCCGATGA	0.285
CACCCTAC	-0.27

Sequence	PBM E-score
CGTGTACC	0.11
GTCCGACA	0.38
ATTCGGAA	0.311
AACGTCCG	0.371
AACGGACC	0.327
CACCGGTG	0.24
AATCAAAG	-0.129
AATCCCGG	0.397
CCGGCGGA	0.421
GCCGAGCA	0.236
CTACCCGA	0.161
AAGTTTAT	0.145
GTTCCCTA	-0.0618
AGTGAGCA	-0.28
GTTGCAAA	-0.0687
AGACTAAG	-0.103
CCACCGAG	0.14
CCGATACA	0.43
AACACCGT	0.245
CTTCTAGA	-0.156
CGGGACGA	0.0655
ACGGCCCG	0.249
ACCAGACC	0.0586

Sequence	PBM E-score
AAGCCGAA	0.334
CTACCGAG	0.139
GGGTGTTA	0.0847
ATCGGCCC	0.379
ACGTCCAA	-0.0855
CGGCGTTC	0.235
AATTCCGG	0.451
CGGGGCCC	0.258
ATCCGCAT	0.289
AAACGCCG	0.402
GTCGGACA	0.347
AACAGATC	-0.0165
CCCCGAGA	0.319
CCGGCAAC	0.373
CGGAAGTA	0.38
CCACCTGC	-0.121
AATACCAT	-0.0062
CGCTTTGA	0.0268
CGGATTTC	0.426
CCCGACGG	0.331
ATTTCCCC	0.181
CTGAGATC	-0.171
CCGCCCCG	0.347

Sequence	PBM E-score
ACCCGATA	0.439
CGGGGTTA	0.485
AGCCGGCT	0.25
CGGTGAGC	0.0638
ACGAAAAC	0.124
CGTCCAAA	0.0813
CCCGATTA	0.197
AGTTCCGA	0.395
GACCACTC	0.0772
GTCGAAAA	-0.0295
GGGGCCGA	0.233
TACTTAGA	-0.362
CATAACCG	0.133
GCGCCGAA	0.359
CCTGGTGC	-0.0907
GACCGAGA	0.382
ATCGGCCA	0.253
CGAGTTGC	-0.053
CTAGATGC	-0.224
